From PubChem BioAssay (NCATS) come the findings set out here.

For experiment [1], the target named is Phospholipid hydroperoxide glutathione peroxidase GPX4 (Homo sapiens) (UniProt P36969). The experiment in a line: Primary qHTS Assay for Inhibitors of Recombinant Selenoprotein Glutathione Peroxidase 4 (GPX4) (AID 1845192). Further: nearly all actives have a fitted effect of over 65% in size. Further: potency means the concentration at half of the fitted maximal effect. The method, boiled down:
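GR-coupled assay: recombinant GPX4 preincubated 30 min with compound at room temperature; final 200 nM GPX4, 1 mM GSH, 0.5 mM cumene hydroperoxide, 0.5 mM NADPH, 100 nM GR, 0.01% BSA, pH 7.5 Tris. NADPH fluorescence (340/450 nm) read at 0 and 15 min.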
A general note: In qHTS, concentration-response curves come from the screen itself.

For experiment [2], the target named is Luciferin 4-monooxygenase (Photinus pyralis) (UniProt P08659). The experiment in a line: Primary firefly luciferase (FLuc) qHTS assay for identification of artifact compounds. (AID 1845220). Further: nearly all actives have a fitted effect of over 60% in size. Further: potency means the concentration at half of the fitted maximal effect. The method, boiled down: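 Enzymatic FLuc inhibition assay: compounds pre-exposed to luciferin/ATP (10 uM each) for 15 min, then purified P. pyralis enzyme at 10 nM added. Read-out: luminescence at 5 min.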

Experiment [3] concerns Nanoluciferase (engineered Oplophorus gracilirostris luciferase). The experiment in a line: Primary Nanoluciferase (NLuc) qHTS assay for identification of artifact compounds. (AID 1845222).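 Further: NLuc secreted into diluted conditioned medium of S16 cells; series mostly up to about 54 µM.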 The method, boiled down:
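S16 cell supernatant NLuc, 1:55; cpds qHTS; 15 min RT dark; Nano-Glo substrate 1:100, 5 min; luminescence; Hill fit of % inhibition.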

A short description of experiment [4]: Primary fluorescence-based thiol-reactive (MSTI) qHTS assay for identification of artifact compounds. (AID 1845221). Further: nearly all actives have a fitted effect of over 65% in size. Further: potency means the concentration at half of the fitted maximal effect. The method, boiled down:
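Curve-fitted percent inhibition (4-parameter Hill) derived from fluorescence, Ex 525/Em 598 nm, scaled with Acetyl-MSTI and MSTI; 1 h incubation at room temperature.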

Records with an inconclusive call do not appear. The source made the active and inactive calls. The call rests on the fitted dose curve; in most records, active means well fitted curve in the direction sought with a large enough effect; inconclusive means small, poorly fitted or top-dose-only effect, or another doubt; inactive means no such curve, though single readings can be large; an effect the other way counts as inactive or inconclusive.

Sequence of Phospholipid hydroperoxide glutathione peroxidase GPX4 (Homo sapiens) (P36969 whole entry, looked up): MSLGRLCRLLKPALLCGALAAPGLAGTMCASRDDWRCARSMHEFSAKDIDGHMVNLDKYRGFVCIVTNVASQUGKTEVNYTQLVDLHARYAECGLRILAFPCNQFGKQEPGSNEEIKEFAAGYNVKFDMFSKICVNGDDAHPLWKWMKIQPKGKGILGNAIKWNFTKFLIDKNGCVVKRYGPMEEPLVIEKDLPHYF

Take `COc1cc2c(NC3CCN(C(C)C)CC3)nc(N3CCC(F)(F)CC3)nc2cc1OCCCN1CCCC1`: the Potency in experiment [1] was 25.5 µM (active). Further, the Potency result in experiment [2] and in experiment [3] was “inactive” each time.
Take `Cn1ncc(Cl)c1-c1cc(C(=O)N[C@H](CN)Cc2ccc(F)c(F)c2)oc1Cl`: the Potency result in experiment [1], in experiment [4] and in experiment [3] was “inactive” in each case.
For the compound `CCCCCc1ccc(/C=C/C(=O)Nc2cc(Cl)ccc2C(=O)O)cc1`, the Potency entry in experiment [2], in experiment [4] and in experiment [3] was “inactive” each time.
On to `CN(C)C(=O)Nc1cccc(-c2ccc(N(C)C)cc2)c1`, for which the Potency entry in experiment [1] and in experiment [3] was “inactive” throughout. Moreover, the Potency in experiment [4] is 2.67 µM (active).
For the compound `C[C@@H](c1ccc2nccn2c1)n1nnc2ncc(-c3cnn(C)c3)nc21`, the Potency result in experiment [2], in experiment [4] and in experiment [3] was “inactive” each time.
For the compound `O=C(Nc1ccccc1C(=O)NC1CCCCNC1=O)c1cc2ccccc2s1` (stereo unspecified), the Potency entry in experiment [4] and in experiment [3] was “inactive” each time.
With `Cc1[nH]c(/C=C2\C(=O)Nc3cc(-c4ccccc4)ccc32)c(C)c1CCC(=O)O`, the Potency in experiment [2] was 6.01 µM (active); in experiment [4], 0.67 µM (active).
For `CCOC(=O)N1c2ccc(C(F)(F)F)cc2C(N(Cc2cc(C(F)(F)F)cc(C(F)(F)F)c2)C(=O)OC)CC1CC` (stereo unspecified), the Potency entry in experiment [1], in experiment [2] and in experiment [3] was “inactive” in each case.
Take `C=C[C@H](/C=C\c1ccc(O)cc1)c1ccc(O)cc1`: the Potency entry in experiment [1], in experiment [2] and in experiment [3] was “inactive” in each case.
With `c1cc(NC2CCNCC2)nc(-c2cnc3ccccn23)c1`, the Potency in experiment [1] was 16.1 µM (active). The Potency result in experiment [2] and in experiment [3] was “inactive” throughout.
As for `O=C(Nc1cccnn1)N1CCN(c2nccc(-c3ccc(F)c(F)c3)n2)CC1`, the Potency result in experiment [2], in experiment [4] and in experiment [3] was “inactive” in each case.
Regarding `Cc1cc(N2CCOCC2)ccc1Nc1nc(NC2CCCCC2)c2[nH]cnc2n1`, the Potency entry in experiment [2] and in experiment [3] was “inactive” in each case. Also, the Potency in experiment [4] is 1.68 µM (active).
Regarding `COc1cc2ncc(-c3ccccc3)nc2cc1OC`, in experiment [1], the Potency is 20.2 µM (active). Also, the Potency entry in experiment [4] and in experiment [3] was “inactive” each time.
`Cc1nc2cc(C(=O)NCc3ccccn3)nn2c(C)c1Cc1cccc(Cl)c1`: the Potency entry in experiment [2], in experiment [4] and in experiment [3] was “inactive” each time.
For the compound `N#Cc1ccc(N2N=C3c4ccc(C(=O)O)cc4CC[C@@H]3[C@@H]2C2CCCC2)cc1Cl`, the Potency result in experiment [2], in experiment [4] and in experiment [3] was “inactive” in each case.
Take `COc1cc(C2OC(c3ccc(OC)c(OC)c3)C(C)C2C)ccc1O` (stereo unspecified): the Potency entry in experiment [3] is “inactive”.
Take `Nc1nc(Nc2ccc3c(c2)CCC(N2CCCC2)CC3)nn1-c1cc2c(nn1)-c1ccccc1CCC2` (stereo unspecified): the Potency result in experiment [1], in experiment [2] and in experiment [3] was “inactive” in each case.
For `CC1(NC(=O)c2ccc(C#Cc3cccc(F)c3)cn2)COC1`, the Potency entry in experiment [2], in experiment [4] and in experiment [3] was “inactive” each time.
Consider `CC(C)c1c(O)ccc2c1CC[C@H]1C(C)(C)CCC[C@]21C`, for which the Potency entry in experiment [1], in experiment [4] and in experiment [3] was “inactive” each time.
For the compound `Cc1noc(C)c1-c1cc(O)cc(C(O)c2ccccc2)c1` (stereo unspecified), the Potency entry in experiment [1], in experiment [4] and in experiment [3] was “inactive” each time.
